Source: PubChem BioAssay (NCATS)
“And” between values parts separate entries of the source, which are not always exact repeats. Equal entries are not always repeated. Inconclusive results are not listed. The source made the active and inactive calls. Unless noted, the call rests on the fitted dose curve; in most records, active means well fitted curve in either direction with a large enough effect (not every such curve was filed as active); inconclusive means small, poorly fitted or top-dose-only effect, or another doubt; inactive means flat fitted curve, though single readings scatter.

Tests used:
[1] = AP1 Signaling Pathway (AID 357);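 further: ME-180 reporter cells stimulated with EGF at its EC50 level; on the % scale 0 is the no-effect control and ±100 the full control effect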
Summary of the method: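 Titration-series screen for positive or negative modulators of EC50 EGF-induced signaling in ME-180 cells carrying an AP-1-driven beta-lactamase reporter. After 5 hours at 37 degrees Celsius, CCF4 460nm/530nm emission ratio gave %Activity; AC50 values derived.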

[2] = target: Cytochrome P450 1A2 (Homo sapiens) (UniProt P05177); assay: p450-cyp1a2 (AID 410; calls by dose curve;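 further: -100% = full effect of reference inhibitor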)
Summary of the method: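 Luminescent demethylation readout: Luciferin-ME (100uM, equal to Km) turned over by 20nM CYP1A2 for 60 min at room temperature after NADPH regeneration addition, following 10 min compound preincubation. Normalization used 57 uM furafylline as full inhibition.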

[3] = NFAT Signaling Pathway (AID 444); settings: Jurkat NFAT-bla M1, carbachol, beta-lactamase ratio, 5 h;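 further: carbachol stimulus at about its EC50 of 1 µM final; on the % scale 0 is the no-effect control and ±100 the full control effect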
Summary of the method: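 Jurkat cells with NFAT-driven β-lactamase reporter and co-expressed M1 receptor, stimulated with carbachol (final 1 uM, ~EC50), compound titration, 5 h at 37 °C. CCF4 loaded 1 h at RT; 460/530 nm ratio gave %activity and AC50.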

[4] = Stat Signaling Pathway (AID 446);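 further: ME-180 cervical cancer cells given 40 pM IL-6 alongside compound; SIE-controlled beta-lactamase reporter measured as 460/530 nm FRET emission ratio; on the % scale 0 is the no-effect control and ±100 the full control effect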
Summary of the method: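 Overnight-plated ME-180 cells bearing a STAT Inducible Element beta-lactamase reporter; 5 h co-exposure to compound and 40 pM IL-6; values normalized to 300 pM IL-6 and 125 nM JAK inhibitor controls.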

[5] = target: Mitogen-activated protein kinase 10 (Mus musculus) (UniProt Q61831); assay: JNK3 AlphaScreen Assay (AID 530);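 further: kinase came from lysate of stimulated human HepG2 cells; signal reports phosphorylation of biotinylated GST-cJun 1-79 at Ser73 with 10 µM ATP; on the % scale 0 is the no-effect control and ±100 the full control effect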
Summary of the method: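 Activity was read by AlphaScreen after JNK3-containing HepG2 lysate (cytokine pre-activated) phosphorylated biotinylated GST-cJun with 10 uM ATP at room temperature. Phospho-Ser73 cJun antibody with Protein-A acceptor beads provided detection.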

[6] = target: 3',5'-cyclic-AMP phosphodiesterase 4B (Homo sapiens) (UniProt Q07343); assay: qHTS Assay for Inhibitors of PDE-IV (AID 607; active means well fitted activation curve with a large enough effect in the main read-out, with a control signal flat, not every such curve was filed as active; further: % of control where 0% means no effect)
Summary of the method: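 Live HEK293 cells with a modified cyclic nucleotide-gated (CNG) channel report intracellular cAMP via membrane-potential dye fluorescence (ex 535/em 590 nm). Endogenous PDE-IV was targeted. Compounds were tested at up to 22.9 uM final; RO 20-1724 100 uM served as control.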

[7] = qHTS Assay for Lipid Storage Modulators (AID 1519; calls by dose curve); settings: Drosophila S3 cells, BODIPY lipid droplet/cell ratio, laser cytometry, cells loaded with oleic acid
Summary of the method: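 Cells seeded at 5,000 per well were treated with compounds over a concentration series and loaded with oleic acid (400 uM, as added). Lipid droplet fluorescence (488 nm excitation, 500-530 nm channel) was read by laser-scanning cytometry and normalized to 20 uM Triacsin C.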

[8] = target: Ubiquitin carboxyl-terminal hydrolase 1 (Homo sapiens) (UniProt O94782); assay: Inhibitors of USP1/UAF1: Pilot qHTS (AID 504865; active means well fitted curve in the direction sought with a large enough effect; an effect the other way counts as inactive or inconclusive;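 further: rhodamine fluorescence freed from ubiquitin-rhodamine substrate followed over time; top concentration of the series differs between compounds; on the % scale 0 is the no-effect control and ±100 the full control effect; nearly all actives have a fitted effect of over 35% in size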)
Summary of the method: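 Kinetic fluorescence assay: 1nM USP1/UAF1, 15 min compound preincubation, then 150nM Ub-Rho; 480/540 nm.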

[9] = target: Glucocorticoid receptor (Homo sapiens) (UniProt P04150); assay: GR-GFP Redistribution (AID 450;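 active means compounds whose dose series gives a full or clear partial fitted curve of increased nuclear translocation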; further: potency means the concentration at half of the fitted maximal effect); settings: U2OS GR-GFP nuclear translocation, laser cytometry, 2 h
[10] = target: ATP-dependent 6-phosphofructokinase (Trypanosoma brucei brucei) (UniProt O15648); assay: qHTS Assay to Find Inhibitors of T. brucei phosphofructokinase: hit validation (AID 492961; active means well fitted curve in the direction sought with a large enough effect; an effect the other way counts as inactive or inconclusive)
Summary of the method: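 Inhibition of parasite PFK is measured as reduced ADP formation, quantified via luciferase after ATP depletion. Assay used 0.1 mM ATP, 0.5 mM F6P, 1.25 nM enzyme, 45 min incubation.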

[11] = qHTS profiling for inhibitors of Plasmodium falciparum proliferation (AID 504749; active means well fitted curve in the direction sought with a large enough effect; an effect the other way counts as inactive or inconclusive;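 further: 0% = DMSO vehicle and full inhibition = artemisinin control; nearly all actives have a fitted effect of over 60% in size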); settings: P. falciparum in erythrocytes, SYBR Green DNA, 72 h, at 12.8 µM (top of the series)
Summary of the method: (§1)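 Each compound contacts P. falciparum-infected red blood cells for 72 h at 37 C; lysis buffer (Tris, EDTA, saponin, Triton X, SYBR Green I) is added and fluorescence measured next morning; values normalized to controls.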

CP203 = assay: as above; settings: P. falciparum in erythrocytes, SYBR Green DNA, 72 h; series mostly up to 28.7 µM
Summary of the method: as §1

CP215 = assay: as above; settings: P. falciparum in erythrocytes, SYBR Green DNA, 72 h; series mostly up to 28.7 µM
Summary of the method: as §1

CP262 = assay: as above; settings: P. falciparum in erythrocytes, SYBR Green DNA, 72 h; series mostly up to 28.7 µM
Summary of the method: as §1

CP268 = assay: as above; settings: P. falciparum in erythrocytes, SYBR Green DNA, 72 h; series mostly up to 28.7 µM
Summary of the method: as §1

CP297 = assay: as above; settings: P. falciparum in erythrocytes, SYBR Green DNA, 72 h; series mostly up to 28.7 µM
Summary of the method: as §1

[12] = target: Glucocorticoid receptor (Homo sapiens) (UniProt P04150); assay: GR-EFC Redistribution (AID 451; calls by dose curve; further: potency means the concentration at half of the fitted maximal effect); settings: CHO-K1 GR-EFC translocation, beta-gal luminescence, 2 h
Summary of the method: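 CHO-K1 cells expressing nuclear EA and GR-ED fragments of b-gal; compounds titrated up to 46 uM final, 2 h at 37 C. GR nuclear translocation read as complemented b-gal luminescence after 1 h RT detection.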

[13] = target: Cytochrome P450 2D6 (Homo sapiens) (UniProt P10635); assay: qHTS Assay for Inhibitors and Substrates of Cytochrome P450 2D6 (AID 891; active means well fitted curve in the direction sought with a large enough effect; an effect the other way counts as inactive or inconclusive; further: potency means the concentration at half of the fitted maximal effect; nearly all actives have a fitted effect of over 60% in size)
Summary of the method: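 Luminescent read-out of luciferin formed by 5 nM human CYP2D6 demethylating 30 uM Luciferin-ME EGE (Km level) over 60 min at room temperature after NADPH regeneration addition. Data normalized to full inhibition by 1.43 uM quinidine.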

[14] = measured here: cell count channel max response
[15] = measured here: lipid channel max response

Chain of 3',5'-cyclic-AMP phosphodiesterase 4B (Homo sapiens) (Q07343 whole entry, looked up): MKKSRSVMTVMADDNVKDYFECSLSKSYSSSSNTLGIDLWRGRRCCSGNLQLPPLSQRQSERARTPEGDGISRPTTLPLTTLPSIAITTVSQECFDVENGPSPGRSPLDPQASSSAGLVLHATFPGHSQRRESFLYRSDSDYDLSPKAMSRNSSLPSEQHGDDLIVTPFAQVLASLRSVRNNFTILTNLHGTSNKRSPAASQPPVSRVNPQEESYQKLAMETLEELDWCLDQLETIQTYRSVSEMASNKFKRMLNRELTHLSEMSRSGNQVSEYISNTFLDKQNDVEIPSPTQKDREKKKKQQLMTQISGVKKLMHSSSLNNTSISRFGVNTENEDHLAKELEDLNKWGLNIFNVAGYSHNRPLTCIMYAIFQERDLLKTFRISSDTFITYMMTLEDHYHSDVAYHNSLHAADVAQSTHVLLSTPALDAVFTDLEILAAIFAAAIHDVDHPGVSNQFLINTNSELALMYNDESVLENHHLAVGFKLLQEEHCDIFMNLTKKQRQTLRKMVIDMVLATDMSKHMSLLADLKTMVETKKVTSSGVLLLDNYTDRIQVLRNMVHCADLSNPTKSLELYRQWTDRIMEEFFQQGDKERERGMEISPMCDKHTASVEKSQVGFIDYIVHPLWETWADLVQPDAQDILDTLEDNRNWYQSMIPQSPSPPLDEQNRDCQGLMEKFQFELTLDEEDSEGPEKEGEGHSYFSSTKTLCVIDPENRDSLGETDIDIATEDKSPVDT
Chain of Cytochrome P450 1A2 (Homo sapiens) (P05177 whole entry, looked up): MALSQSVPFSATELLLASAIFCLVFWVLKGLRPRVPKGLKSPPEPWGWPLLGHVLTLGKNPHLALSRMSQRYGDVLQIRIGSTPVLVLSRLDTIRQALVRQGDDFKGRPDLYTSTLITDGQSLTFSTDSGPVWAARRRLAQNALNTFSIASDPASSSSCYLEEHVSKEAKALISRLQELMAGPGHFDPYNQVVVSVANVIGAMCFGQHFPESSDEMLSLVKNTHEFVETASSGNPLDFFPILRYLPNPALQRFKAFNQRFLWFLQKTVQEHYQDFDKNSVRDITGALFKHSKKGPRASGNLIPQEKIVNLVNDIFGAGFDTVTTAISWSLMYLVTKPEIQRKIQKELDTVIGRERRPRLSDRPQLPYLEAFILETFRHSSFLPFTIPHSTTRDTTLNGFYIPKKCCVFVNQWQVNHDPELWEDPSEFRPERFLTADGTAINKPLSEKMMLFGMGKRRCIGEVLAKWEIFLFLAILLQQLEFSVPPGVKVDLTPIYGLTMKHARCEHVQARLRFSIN
Chain of Glucocorticoid receptor (Homo sapiens) (P04150 whole entry, looked up, the tested form may be a part): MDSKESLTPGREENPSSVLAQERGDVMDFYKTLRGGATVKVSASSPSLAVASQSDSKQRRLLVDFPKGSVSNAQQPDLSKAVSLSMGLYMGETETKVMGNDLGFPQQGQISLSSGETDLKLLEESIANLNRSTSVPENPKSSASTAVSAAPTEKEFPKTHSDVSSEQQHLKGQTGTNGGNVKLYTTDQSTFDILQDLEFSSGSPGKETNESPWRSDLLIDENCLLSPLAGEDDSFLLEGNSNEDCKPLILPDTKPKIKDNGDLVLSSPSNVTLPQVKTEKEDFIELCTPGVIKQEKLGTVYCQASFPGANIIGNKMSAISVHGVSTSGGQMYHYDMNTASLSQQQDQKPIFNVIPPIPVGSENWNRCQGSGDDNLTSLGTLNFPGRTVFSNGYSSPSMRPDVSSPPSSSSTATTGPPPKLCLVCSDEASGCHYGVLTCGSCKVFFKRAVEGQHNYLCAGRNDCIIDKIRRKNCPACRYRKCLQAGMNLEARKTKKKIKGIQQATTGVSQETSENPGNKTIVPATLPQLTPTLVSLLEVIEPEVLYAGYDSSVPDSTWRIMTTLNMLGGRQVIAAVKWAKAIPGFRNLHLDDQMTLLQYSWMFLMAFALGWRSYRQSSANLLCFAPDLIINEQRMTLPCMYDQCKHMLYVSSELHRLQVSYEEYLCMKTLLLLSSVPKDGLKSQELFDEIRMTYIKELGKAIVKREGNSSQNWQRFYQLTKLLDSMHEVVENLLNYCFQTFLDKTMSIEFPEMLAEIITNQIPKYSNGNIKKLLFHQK
Chain of Ubiquitin carboxyl-terminal hydrolase 1 (Homo sapiens) (O94782 whole entry, looked up): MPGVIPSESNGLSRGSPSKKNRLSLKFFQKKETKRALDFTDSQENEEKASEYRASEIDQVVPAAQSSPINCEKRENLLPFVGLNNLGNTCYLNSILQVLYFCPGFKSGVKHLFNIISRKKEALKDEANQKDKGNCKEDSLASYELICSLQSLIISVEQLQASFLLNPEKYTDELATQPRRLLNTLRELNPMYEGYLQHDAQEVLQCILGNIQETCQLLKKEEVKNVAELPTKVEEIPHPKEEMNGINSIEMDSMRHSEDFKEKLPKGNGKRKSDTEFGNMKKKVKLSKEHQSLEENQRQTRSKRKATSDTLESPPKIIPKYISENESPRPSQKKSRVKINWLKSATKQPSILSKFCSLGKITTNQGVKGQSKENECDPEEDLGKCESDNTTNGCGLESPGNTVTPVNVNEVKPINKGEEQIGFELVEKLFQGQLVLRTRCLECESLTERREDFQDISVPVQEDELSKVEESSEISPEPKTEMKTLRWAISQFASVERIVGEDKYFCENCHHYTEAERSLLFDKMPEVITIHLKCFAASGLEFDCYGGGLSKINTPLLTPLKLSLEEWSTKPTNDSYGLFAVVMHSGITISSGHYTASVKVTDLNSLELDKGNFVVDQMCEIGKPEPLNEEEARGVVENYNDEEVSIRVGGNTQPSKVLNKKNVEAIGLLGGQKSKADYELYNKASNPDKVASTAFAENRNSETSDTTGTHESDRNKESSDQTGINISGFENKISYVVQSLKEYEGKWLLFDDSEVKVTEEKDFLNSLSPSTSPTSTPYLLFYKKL
Chain of Cytochrome P450 2D6 (Homo sapiens) (P10635 whole entry, looked up): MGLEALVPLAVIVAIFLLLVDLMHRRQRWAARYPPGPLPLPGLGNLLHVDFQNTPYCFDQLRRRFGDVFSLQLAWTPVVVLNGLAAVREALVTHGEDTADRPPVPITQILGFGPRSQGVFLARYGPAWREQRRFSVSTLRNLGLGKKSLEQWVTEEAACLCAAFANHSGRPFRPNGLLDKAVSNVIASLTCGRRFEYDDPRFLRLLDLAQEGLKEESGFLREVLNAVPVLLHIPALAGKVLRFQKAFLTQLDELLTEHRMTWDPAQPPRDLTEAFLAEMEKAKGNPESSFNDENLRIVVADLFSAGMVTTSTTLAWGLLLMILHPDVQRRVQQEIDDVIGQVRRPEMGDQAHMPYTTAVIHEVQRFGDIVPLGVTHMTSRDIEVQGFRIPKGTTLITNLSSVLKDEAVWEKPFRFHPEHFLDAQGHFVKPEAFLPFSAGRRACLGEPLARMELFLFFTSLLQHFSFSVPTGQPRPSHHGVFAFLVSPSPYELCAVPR
Chain of ATP-dependent 6-phosphofructokinase (Trypanosoma brucei brucei) (O15648 whole entry, looked up): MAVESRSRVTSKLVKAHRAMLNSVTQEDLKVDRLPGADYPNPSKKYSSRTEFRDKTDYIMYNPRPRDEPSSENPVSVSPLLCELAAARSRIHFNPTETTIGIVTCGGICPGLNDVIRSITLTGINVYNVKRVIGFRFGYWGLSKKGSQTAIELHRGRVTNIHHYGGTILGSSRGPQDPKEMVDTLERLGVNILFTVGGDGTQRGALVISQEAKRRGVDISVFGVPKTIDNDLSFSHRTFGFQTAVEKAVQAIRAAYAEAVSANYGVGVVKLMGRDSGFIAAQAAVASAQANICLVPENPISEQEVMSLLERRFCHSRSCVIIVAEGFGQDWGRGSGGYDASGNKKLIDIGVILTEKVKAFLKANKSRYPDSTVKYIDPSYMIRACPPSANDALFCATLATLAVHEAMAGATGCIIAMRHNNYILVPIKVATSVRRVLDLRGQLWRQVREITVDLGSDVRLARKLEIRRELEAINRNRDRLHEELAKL

C[C@H]1CC[C@@]2(NC1)O[C@@H]1C[C@H]3[C@@H]4CC[C@@H]5C[C@@H](O)CC[C@@]5(C)[C@@H]4CC[C@]3(C)[C@@H]1[C@@H]2C
-2.87%: max response [7, 15]
inactive: outcome [1] | Potency [2] | activity change, negative = inhibition ([3]; at 17.2 µM (top of the series)) 1.76% | outcome [4] | outcome [5] | Potency [6] | activity change, negative = inhibition ([7]; at 25.7 µM (top of the series)) -2.33% | Potency [8]
0.178%: max response [7, 14]

C[N+]1(C)[C@@H]2CC[C@H]1CC(OC(=O)[C@@H](CO)c1ccccc1)C2 (some centres not stated)
-7.55%: max response [7, 14]
-13.1%: max response [7, 15]
inactive: outcome [1] | Potency [2] | outcome [4] | Potency [9] > 46 µM and > 20.6 µM | outcome [5] | Potency [6] | activity change, negative = inhibition ([7]; at 25.7 µM (top of the series)) -3.15% | Potency [10] | Potency [8] | activity, negative = inhibition ([11]; parasite line A) -5.22% | activity, negative = inhibition ([11]; parasite line B) 11.2% | Potency (CP203) | Potency (CP215) | Potency (CP262) | Potency (CP268) | Potency (CP297)
active: activity change, negative = inhibition ([3]; at 17.2 µM (top of the series)) -48.4% | activity change, negative = inhibition ([3]; at 38 µM (top of the series)) -61.2%

C=C[C@H]1CN2CC[C@@H]1C[C@H]2[C@@H](O)c1ccnc2ccccc12
active: Potency [13] 3.16 µM and 501 nM
6.74% and -12.1%: max response [7, 15]
9.79% and -10.1%: max response [7, 14]
inactive: outcome [1] | Potency [2] | activity change, negative = inhibition ([3]; at 17.2 µM (top of the series)) -25.9% | outcome [4] | Potency [9] > 20.6 µM | Potency [12] > 20.6 µM | outcome [5] | Potency [6] | activity change, negative = inhibition ([7]; at 25.7 µM (top of the series)) -1.72% and -4.09%

CCN1C[C@@]2(COC)CC[C@H](OC)[C@]34[C@@H]1[C@]1(OCO[C@@]15C[C@@H](OC)C1C[C@H]3[C@H]5[C@@H]1OC)[C@H](O)[C@@H]24
-14.7%: max response [7, 14]
-15%: max response [7, 15]
inactive: outcome [1] | Potency [2] | activity change, negative = inhibition ([3]; at 17.2 µM (top of the series)) -1.05% | outcome [4] | Potency [9] > 20.6 µM | Potency [12] > 20.6 µM | outcome [5] | Potency [6] | activity change, negative = inhibition ([7]; at 25.7 µM (top of the series)) -0.879% | Potency [8]

O=C(Nc1cccc(F)c1)N1CCC2(CC1)CCN(C(=O)Oc1ccccc1)CC2
inactive: outcome [1] | Potency [2] | activity change, negative = inhibition ([3]; at 7.69 µM (top of the series)) 12% | outcome [4] | Potency [12] > 46 µM | outcome [5] | Potency [6] | activity change, negative = inhibition ([7]; at 57.5 µM (top of the series)) -7.04%
-28%: max response [7, 15]
-23.3%: max response [7, 14]

C[N+]1([O-])[C@@H]2CC[C@H]1CC(OC(=O)[C@@H](CO)c1ccccc1)C2 (some centres not stated)
-2.94%: max response [7, 15]
inactive: outcome [1] | Potency [2] | outcome [4] | Potency [9] > 20.6 µM | Potency [12] > 20.6 µM | outcome [5] | Potency [6] | activity change, negative = inhibition ([7]; at 25.7 µM (top of the series)) -4.15% | Potency [10] | activity, negative = inhibition ([11]; parasite line A) 1.56% | activity, negative = inhibition ([11]; parasite line B) -10% | Potency (CP203) | Potency (CP215) | Potency (CP262) | Potency (CP268) | Potency (CP297)
1.61%: max response [7, 14]
